The text below walks through data of PubChem BioAssay (Tox21).

Records with an inconclusive call do not appear. Calls of active or inactive are those of the source. Unless noted, calls come from the whole dose curve.

Assay [1] in a line: Nuclear factor erythroid 2-related factor 2/antioxidant responsive element (Nrf2/ARE) small molecule agonists: qHTS cell viability counter screen in human keratinocytes (AID 1919968; active = well fitted curve in the direction sought with a large enough effect in the repeat runs; an effect the other way counts as inactive or inconclusive; note: nearly all actives have a fitted effect of over 55% in size). The procedure, abridged:
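KeratinoSens HaCaT cells, 1,500/well, preincubated 5 h, then exposed to compounds in DMSO for 23 h at 37 C/5% CO2. Viability read as CellTiter-Fluor fluorescence after 1 h, in the same wells as the ARE-luciferase read.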
For orientation: In qHTS, concentration-response curves come from the screen itself.

Assay [2] can be described thus: Nuclear factor erythroid 2-related factor 2/antioxidant responsive element (Nrf2/ARE) small molecule agonists: luciferase reporter gene qHTS assay in human keratinocytes (AID 1919969). Note: nearly all actives have a fitted effect of over 35% in size. Note: potency is the fitted concentration of half-maximal effect. On the technique in general: Reporter assays use an easily measured gene product as a stand-in for the process of interest.
Assay [3] concerns the target Gonadotropin-releasing hormone receptor (Homo sapiens) (UniProt P30968). In words: Human gonadotropin-releasing hormone receptor (GnRHR) small molecule agonists, calcium flux assay in GnRHR-HEK293 cells (AID 1920063). Note: nearly all actives have a fitted effect of over 35% in size. The procedure, abridged:
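HEK293 cells stably expressing human GnRHR were dye-loaded for 1 h at 37 C. Compound was added in agonist mode and fluorescence (Ex/Em 480/540) recorded kinetically for 3 min. Fifteen concentrations, triplicates.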
Background: Calcium flux is commonly read through the fluorescence of an indicator in the cells.

Assay [4] deals with KiSS-1 receptor (Homo sapiens) (UniProt Q969F8). As to the kind of experiment: Human kisspeptin (KISS1R) small molecule agonists, calcium flux assay in KISS1R-HEK293 cells (AID 1920064; active = well fitted curve in the direction sought with a large enough effect in the repeat runs; an effect the other way counts as inactive or inconclusive). In outline: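 HEK293 cells stably expressing human KISS1R were loaded with calcium dye for 1 h at 37 C, then given compound; fluorescence (Ex/Em 480/540) was read kinetically for 3 min. Fifteen concentrations, triplicate.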
Sequence of KiSS-1 receptor (Homo sapiens) (Q969F8 whole entry, looked up): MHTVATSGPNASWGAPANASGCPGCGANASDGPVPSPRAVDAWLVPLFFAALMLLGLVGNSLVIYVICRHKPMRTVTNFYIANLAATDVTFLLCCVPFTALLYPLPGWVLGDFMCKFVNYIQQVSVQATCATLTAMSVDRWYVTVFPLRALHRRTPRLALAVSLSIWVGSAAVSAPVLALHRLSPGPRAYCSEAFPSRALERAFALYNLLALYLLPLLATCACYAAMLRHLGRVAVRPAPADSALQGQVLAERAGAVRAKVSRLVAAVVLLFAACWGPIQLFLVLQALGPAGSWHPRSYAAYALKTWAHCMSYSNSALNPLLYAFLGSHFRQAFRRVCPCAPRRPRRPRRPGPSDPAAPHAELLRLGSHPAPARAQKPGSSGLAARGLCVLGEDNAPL

The nature of assay [5]: G protein-coupled receptor (GPCR) small molecule agonists, calcium flux assay: HEK293 wild type cell line counter screen (AID 1920065). In outline:
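Wild-type HEK293 cells plated 18 h, loaded with calcium dye 1 h at 37 C, then compounds added in agonist mode (ATP as positive control). Kinetic fluorescence Ex/Em 480/540 recorded 3 min at 1 sec intervals; 15 concentrations, triplicate.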

A short description of assay [6]: p53 small molecule agonists, cell-based qHTS assay with human liver microsomes (AID 1963577).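 Note: p53 response element beta-lactamase reporter cells with liver microsomes plus NADPH.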 The procedure, abridged:
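16 h, 37 C exposure of p53RE-bla cells to compounds with human liver microsomes and NADPH (0.5 mg/mL final each); detection via LiveBLAzer mixture, 2 h dark at room temperature.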

Assay [7] in a line: p53 small molecule agonists, cell-based qHTS assay with rat liver microsomes (AID 1963578). In outline: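 With rat liver microsomes and NADPH present (0.5 mg/mL final each), p53RE-bla cells are treated with compound for 16 h at 37 C. LiveBLAzer detection mixture is then applied for 2 h at room temperature in the dark.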
Assay [8] is described as follows: p53 small molecule agonists, cell-based qHTS assay with human liver microsomes: qHTS cell viability counter screen (AID 1963579). Note: nearly all actives have a fitted effect of over 45% in size. In outline: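 In this multiplexed counter screen, the reporter plates were subsequently treated with CellTiter-Glo so that cell viability, reflected by luminescence, could be recorded for p53RE-bla cells dosed 16 h with compounds under microsomal activation (HLM and NADPH).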

Assay [9] is described as follows: p53 small molecule agonists, cell-based qHTS assay with rat liver microsomes: qHTS cell viability counter screen (AID 1963580). Note: nearly all actives have a fitted effect of over 45% in size. The procedure, abridged: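 Intracellular ATP, by CellTiter-Glo luminescence, defines viability. HCT-116 p53RE-bla cells, 4,000 per well, were compound-treated in the presence of rat liver microsomes and NADPH for 16 h at 37 C.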
Assay [10] in a line: p53 small molecule agonists, cell-based qHTS assay: qHTS cell viability counter screen (AID 1963581). Note: nearly all actives have a fitted effect of over 45% in size. The procedure, abridged:
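p53RE-bla HCT-116 cells, compounds added 5 h after plating and incubated 16 h at 37 C. Cytotoxicity measured in the same wells as intracellular ATP by CellTiter-Glo luminescence after 30 min at room temperature.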

A short description of assay [11]: p53 small molecule agonists, cell-based qHTS assay (AID 1963582; active = well fitted activation curve with a large enough effect in the signal ratio in the repeat runs, not every such curve was filed as active; the % refers to the signal ratio). In outline:
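p53RE-bla reporter cells, compounds added in DMSO after 5 h plating, incubated 16 h at 37 C. Beta-lactamase read via 2 h room-temperature LiveBLAzer B/G FRET substrate, fluorescence intensity.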

Assay [12] deals with 5-hydroxytryptamine receptor 2A (Homo sapiens) (UniProt P28223). In words: 5-hydroxytryptamine receptor 2A (HTR2A) small molecule antagonists, cell-based qHTS assay (AID 1963586). Note: nearly all actives have a fitted effect of over 45% in size. Note: potency is the fitted concentration of half-maximal effect. The procedure, abridged: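 Antagonist-mode intracellular calcium assay: DOI (4 nM) added after 5 min compound pre-incubation at room temperature to dye-loaded HTR2A-CHO cells. Fluorescence followed for 3 min, sampled every second.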
Sequence of 5-hydroxytryptamine receptor 2A (Homo sapiens) (P28223 whole entry, looked up): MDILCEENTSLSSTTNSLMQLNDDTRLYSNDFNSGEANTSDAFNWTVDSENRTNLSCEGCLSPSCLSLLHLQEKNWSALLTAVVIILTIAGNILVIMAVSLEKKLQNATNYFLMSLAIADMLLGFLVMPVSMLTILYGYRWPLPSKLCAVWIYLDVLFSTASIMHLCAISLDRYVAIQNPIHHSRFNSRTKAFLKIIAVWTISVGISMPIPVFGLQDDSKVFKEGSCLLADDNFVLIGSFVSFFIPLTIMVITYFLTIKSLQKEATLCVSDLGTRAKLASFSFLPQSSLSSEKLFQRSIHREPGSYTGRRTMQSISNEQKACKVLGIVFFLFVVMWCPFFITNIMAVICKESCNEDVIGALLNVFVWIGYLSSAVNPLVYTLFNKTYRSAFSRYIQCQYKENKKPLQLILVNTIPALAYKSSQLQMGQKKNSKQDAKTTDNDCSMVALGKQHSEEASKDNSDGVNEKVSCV

The target is the same in assay [13]. In words: 5-hydroxytryptamine receptor 2A (HTR2A) small molecule agonists, cell-based qHTS assay (AID 1963587). Note: nearly all actives have a fitted effect of over 30% in size. In outline:
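Kinetic calcium-flux fluorescence (2 min, 1 sec intervals) after compound addition in agonist mode. HTR2A-CHO cells were cultured 18 h, then dye-loaded 1 h at 37 C.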

Assay [14] addresses Muscarinic acetylcholine receptor M1 (Homo sapiens) (UniProt P11229). In words: Cholinergic receptor muscarinic 1 (CHRM1) small molecule antagonists, cell-based qHTS assay (AID 1963588). Note: nearly all actives have a fitted effect of over 40% in size. Note: potency is the fitted concentration of half-maximal effect. In outline:
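CHRM1-CHO calcium-flux assay, antagonist mode. Cells were seeded 18 h, dye-loaded 1 h at 37 C and given compound for 5 min at RT, then acetylcholine was added at 50nM. FDSS fluorescence was read 3 min; 15 concentrations, three runs.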

The target is the same in assay [15]. As to the kind of experiment: Cholinergic receptor muscarinic 1 (CHRM1) small molecule agonists, cell-based qHTS assay (AID 1963589). Note: nearly all actives have a fitted effect of over 35% in size. The procedure, abridged: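 CHO cells stably expressing human CHRM1 were loaded with calcium dye for 1 h at 37 C, then compound was added in agonist mode. Intracellular calcium fluorescence was followed kinetically at 1 s intervals. Fifteen concentrations were tested in three independent runs.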

The nature of assay [16]: cAMP Responsive Elements (CRE) small molecule antagonists, cell-based qHTS assay (AID 1963591; active = well fitted inhibition curve with a large enough effect in the signal ratio in the repeat runs, not every such curve was filed as active; the % refers to the signal ratio). In outline: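 CRE-bla HEK293T cells plated 18 h, then given compound plus NKH477 at 0.25 uM final for 3 h at 37C. Beta-lactamase reporter read with LiveBLAzer B/G FRET substrate after 2 h at room temperature.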
Assay [17] concerns the target Beta-2 adrenergic receptor (Homo sapiens) (UniProt P07550). In words: Adrenergic beta2 receptor (ADRB2) small molecule antagonists, cell-based qHTS assay (AID 1963592). Note: nearly all actives have a fitted effect of over 50% in size. Note: potency is the fitted concentration of half-maximal effect. The procedure, abridged:
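Cells (CHO, stable ADRB2 overexpression) incubated 18-20hr at 37C; compounds added from DMSO; agonist mix (1nM isoproterenol, 100uM IBMX, 25uM Ro-20-1724) added; 0.5hr RT; d2-cAMP and anti-cAMP-cryptate added; 1hr RT; 665/615 nm read.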

The target in assay [18] is D(2) dopamine receptor (Homo sapiens) (UniProt P14416). In words: Dopamine D2 receptor (DRD2) small molecule antagonists, cell-based qHTS assay (AID 1963595; active = well fitted inhibition curve with a large enough effect in the signal ratio in the repeat runs, with a control signal flat; the % refers to the signal ratio; note: potency is the fitted concentration of half-maximal effect). In outline: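 Antagonism was scored as restored cAMP in HEK293-DRD2 cells. These cells were stimulated with 200 nM NKH477 and 12 nM quinpirole for 30 min at room temperature, in the presence of 0.1 mM Ro20-1724.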
Sequence of D(2) dopamine receptor (Homo sapiens) (P14416 whole entry, looked up): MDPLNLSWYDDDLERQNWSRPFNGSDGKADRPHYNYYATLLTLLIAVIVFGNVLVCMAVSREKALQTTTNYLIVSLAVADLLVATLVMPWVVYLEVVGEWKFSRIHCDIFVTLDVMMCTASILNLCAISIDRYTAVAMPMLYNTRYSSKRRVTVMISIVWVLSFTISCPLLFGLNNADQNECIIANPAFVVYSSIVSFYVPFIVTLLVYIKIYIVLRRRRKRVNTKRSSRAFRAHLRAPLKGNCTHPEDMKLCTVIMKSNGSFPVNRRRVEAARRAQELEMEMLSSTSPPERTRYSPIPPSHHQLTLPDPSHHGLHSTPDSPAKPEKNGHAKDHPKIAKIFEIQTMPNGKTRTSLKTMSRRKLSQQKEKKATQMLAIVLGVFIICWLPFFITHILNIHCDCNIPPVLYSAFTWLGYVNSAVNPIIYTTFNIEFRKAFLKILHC

Assay [19] shares this target. In words: Dopamine D2 receptor (DRD2) small molecule agonists, cell-based qHTS assay (AID 1963594). Note: nearly all actives have a fitted effect of over 35% in size. In outline:
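cAMP accumulation in DRD2-HEK293 cells measured by HTRF after 1 h detection; compounds added 10 min before NKH477 (200nM […]) forskolin-analogue stimulation, 30 min at room temperature, with Ro20-1724 present at 0.1 mM final.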

Sequence of Muscarinic acetylcholine receptor M1 (Homo sapiens) (P11229 whole entry, looked up): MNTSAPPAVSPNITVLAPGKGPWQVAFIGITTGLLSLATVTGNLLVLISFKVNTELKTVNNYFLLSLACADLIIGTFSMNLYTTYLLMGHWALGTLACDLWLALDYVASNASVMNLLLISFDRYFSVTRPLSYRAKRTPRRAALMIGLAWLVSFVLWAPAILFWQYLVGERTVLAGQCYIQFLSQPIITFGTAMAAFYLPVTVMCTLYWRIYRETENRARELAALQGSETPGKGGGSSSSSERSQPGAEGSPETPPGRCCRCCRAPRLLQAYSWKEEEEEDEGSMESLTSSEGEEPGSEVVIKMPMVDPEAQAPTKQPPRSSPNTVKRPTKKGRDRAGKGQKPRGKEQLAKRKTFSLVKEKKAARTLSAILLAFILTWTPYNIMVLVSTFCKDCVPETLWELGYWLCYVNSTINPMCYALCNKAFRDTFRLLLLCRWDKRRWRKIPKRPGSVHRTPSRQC
Sequence of Gonadotropin-releasing hormone receptor (Homo sapiens) (P30968 whole entry, looked up): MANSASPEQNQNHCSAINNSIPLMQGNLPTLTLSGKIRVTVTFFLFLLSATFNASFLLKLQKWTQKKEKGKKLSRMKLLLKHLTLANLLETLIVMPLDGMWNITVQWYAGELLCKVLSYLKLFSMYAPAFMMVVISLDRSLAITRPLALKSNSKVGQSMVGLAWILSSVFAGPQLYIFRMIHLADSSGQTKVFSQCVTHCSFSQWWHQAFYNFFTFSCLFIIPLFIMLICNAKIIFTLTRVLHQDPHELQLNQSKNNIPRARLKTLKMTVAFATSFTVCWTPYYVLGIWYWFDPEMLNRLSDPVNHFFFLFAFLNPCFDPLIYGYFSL
Sequence of Beta-2 adrenergic receptor (Homo sapiens) (P07550 whole entry, looked up): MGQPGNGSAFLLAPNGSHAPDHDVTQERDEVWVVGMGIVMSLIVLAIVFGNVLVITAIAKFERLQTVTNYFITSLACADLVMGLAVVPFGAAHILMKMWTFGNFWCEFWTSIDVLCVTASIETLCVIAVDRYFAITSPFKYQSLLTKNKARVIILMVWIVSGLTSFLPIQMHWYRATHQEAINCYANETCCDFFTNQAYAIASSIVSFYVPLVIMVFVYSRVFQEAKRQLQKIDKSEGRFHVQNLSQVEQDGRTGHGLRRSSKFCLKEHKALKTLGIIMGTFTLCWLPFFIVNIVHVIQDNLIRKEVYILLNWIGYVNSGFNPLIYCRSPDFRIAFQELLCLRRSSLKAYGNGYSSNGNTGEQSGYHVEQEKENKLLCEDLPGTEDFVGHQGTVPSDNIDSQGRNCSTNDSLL

In the case of `CC(C)(C)C(=O)O`, the Potency result in assay [1], in assay [2], in assay [3], in assay [6], in [7] and in [8] was “inactive” each time. Moreover, the Potency entry in assay [9], in [10], in [11], in assay [12], in assay [13] and in [14] was “inactive” in each case. In addition, the Potency result in assay [15], in assay [16], in assay [17] and in assay [18] was “inactive” throughout. The outcome in assay [4] and in assay [5] was inactive.

With `N#CCc1ccc(Cl)cc1Cl`, the Potency entry in assay [1], in assay [2], in assay [3], in assay [6], in assay [7] and in [8] was “inactive” in each case. Besides, the Potency entry in [9], in assay [10], in [11], in assay [12], in assay [13] and in assay [14] was “inactive” in each case. Moreover, the Potency entry in [15], in assay [16], in assay [17] and in [18] was “inactive” throughout. In addition, the outcome in [4] and in [5] was inactive.

As for `CN1Cc2cc(C(=O)N3CCC(C4CCNCC4)CC3)ccc2NC(CC(=O)O)C1=O` (stereo not drawn), the Potency entry in [1], in [2], in assay [3], in assay [6], in assay [7] and in assay [8] was “inactive” in each case. Further, the Potency result in [9], in [10], in assay [11], in assay [12], in [13] and in assay [15] was “inactive” each time. For the same molecule, the Potency result in assay [16], in assay [17], in [19] and in assay [18] was “inactive” each time. Further, the result in assay [4] and in assay [5] was inactive. In addition, the Potency in [14] is 1.3 µM (active).

On to `O=C(NC1CCN(CCc2c[nH]c3ccccc23)CC1)c1ccccc1`, for which the Potency result in [1], in assay [2], in assay [3], in assay [6], in assay [7] and in assay [8] was “inactive” each time. The Potency result in [9], in assay [10], in assay [11], in assay [13], in assay [14] and in assay [15] was “inactive” each time. Also, the Potency entry in [19] is “inactive”. For the same molecule, the outcome in assay [4] and in [5] was inactive. Further, the Potency in [12] was 0.46 µM (active); in assay [17] it was 13.3 µM (active); in assay [18] it was 0.596 µM (active).

Consider `CCC(CC)(CC(=O)Nc1cccc(/C=C/c2nc(C3CCC3)cs2)c1)C(=O)O`, for which the Potency result in assay [1], in assay [2], in assay [3], in [6], in [7] and in assay [8] was “inactive” throughout. For the same molecule, the Potency entry in [9], in assay [10], in assay [11], in [12], in assay [13] and in [14] was “inactive” in each case. Also, the Potency entry in [15], in assay [17], in assay [19] and in assay [18] was “inactive” each time. The outcome in assay [4] and in assay [5] was inactive.

On to `C[C@H](N)C(=O)N[C@@H](C)C(=O)NC1[C@H]2CN(c3nc4c(cc3F)c(=O)c(C(=O)O)cn4-c3ccc(F)cc3F)C[C@@H]12` (stereo partly drawn), for which the Potency result in assay [1], in assay [2], in assay [3], in assay [6], in assay [7] and in assay [8] was “inactive” each time. Besides, the Potency result in [9], in [10], in [11], in [12], in [13] and in assay [14] was “inactive” throughout. For the same molecule, the Potency result in assay [15], in [17], in assay [19] and in assay [18] was “inactive” each time. The outcome in assay [4] and in assay [5] was inactive.

Take `C=CC(C)(CCC=C(C)C)OC(=O)c1ccccc1` (stereo not drawn): the Potency entry in assay [1], in [3], in assay [6], in [7], in [8] and in assay [9] was “inactive” each time. Further, the Potency entry in assay [10], in assay [11], in assay [12], in assay [13], in assay [14] and in assay [15] was “inactive” throughout. Also, the Potency entry in [16], in assay [17], in assay [19] and in [18] was “inactive” throughout. Also, the Potency in assay [2] is 24.3 µM (active). Further, the outcome in assay [4] and in [5] was inactive.
